This is a sample that favours compounds with a hit; in the whole collection about 1.8% have one here.
CIT2 TOR yeast: modulators of CIT2-GFP expression in yeast, primary screen, S. cerevisiae, GFP fusion, multiplex flow cytometry, MLPCN library; S. cerevisiae CIT2-GFP strain, 3 h; 100 means same as DMSO wells; GFP response vs DMSO, % at 10 µM; hit rate 0.065% among 320,000;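 active means GFP response relative to DMSO above a set limit, near the screen mean plus 3 SD, cut at about 150% in these data; inconclusive means Fewer than 70 cells measured for a yeast strain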;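 further: ratio of well median GFP fluorescence to mean of DMSO wells on the plate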
AGP1-GFP MLPCN: modulators of AGP1-GFP expression in yeast TOR pathway, primary screen, cell-based, multiplex flow cytometry, S. cerevisiae, MLPCN library; 3 h; GFP as percent of DMSO wells; GFP response vs DMSO, % at 10 µM; hit rate 0.02% among 320,000;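 active means GFP response relative to DMSO above a set limit, near screen average plus 3 SD, cut at about 150% in these data; inconclusive means fewer than 70 cells counted for the yeast strain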;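 further: median GFP channel fluorescence of the gated AGP1 strain per well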
MEP2-GFP yeast: modulators of MEP2-GFP levels in yeast, primary screen, S. cerevisiae, multiplex flow cytometry, MLPCN library; AID 2016, 2009; hit rate 0.51% among 330,000; S. cerevisiae MEP2-GFP strain, 3 h; 100% = DMSO control level; GFP response vs DMSO, % at 10 µM;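 active means GFP response versus DMSO above a set limit, roughly screen mean plus 3 SD, cut at about 180% in these data; inconclusive means fewer than 70 cells counted for a yeast strain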;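 further: median GFP fluorescence of the barcode-gated MEP2-GFP cells per well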
LAP4 TOR yeast: modulators of LAP4-GFP expression in yeast, primary screen, S. cerevisiae, multiplex flow cytometry, MLPCN library | AID 2023, 2009 | GFP response vs DMSO, % at 10 µM | hit rate 0.34% among 320,000 | 3 h; median GFP as percent of DMSO wells;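 active means GFP response vs DMSO above a set limit, about the screen mean plus 3 SD, cut at about 150% in these data; inconclusive means under 70 cell events counted for the yeast strain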
Myeloid diff MLP: induction of myeloid progenitor differentiation, primary screen, cell-based, flow cytometry, MLPCN library; AID 624256, 2012; hit rate 1% among 360,000; ER-HoxA9 myeloid progenitors, lysozyme-GFP differentiation; calls only at 10 µM;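 active means normalized GFP-positive differentiation at or above the plate's own cutoff, the solvent-only control mean plus 3 SD; inconclusive means no clear call, values can overlap the other calls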;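 further: cells exposed to compound for four days before flow analysis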
RPL19A-GFP yeast: RPL19A-GFP expression modulators in yeast, primary screen, cell-based, S. cerevisiae, multiplex flow cytometry, MLPCN | S. cerevisiae RPL19A-GFP strain, 3 h; stronger effect = lower value | hit rate 0.3% among 330,000 | AID 2025, 2009 | percent response vs DMSO, % at 10 µM;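 active means percent response vs DMSO below 50%; inconclusive means fewer than 70 events counted for the yeast strain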;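 further: median channel GFP fluorescence of the barcoded RPL19A-GFP strain; ratio of sample median GFP to plate DMSO average so 100% = DMSO; lower means less RPL19A-GFP as with rapamycin TOR inhibition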
LAP4 cherry2: LAP4-GFP expression modulators in yeast, confirmation, cell-based, second cherry pick, flow cytometry; shares compounds with LAP4 TOR yeast; S. cerevisiae LAP4-GFP strain, 3 h; GFP response vs DMSO, % at 10 µM; hit rate 20% among 590; AID 2621, 2010;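 active means GFP signal as percent of the solvent control above about 150%, meaning raised reporter expression, limit read from the data; inconclusive means fewer than 70 cells counted in the well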;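 further: ratio of well median GFP fluorescence to plate DMSO mean so 100% = DMSO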
MEP2 cherry2: modulators of MEP2-GFP levels in yeast, confirmation, S. cerevisiae, flow cytometry GFP, second cherry picks. shares compounds with LAP4 TOR yeast. S. cerevisiae MEP2-GFP strain, 3 h. GFP response vs DMSO, % at 10 µM. hit rate 10% among 590;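 active means GFP signal above 150% of the solvent control wells, that is a rise of more than half; inconclusive means fewer than 70 yeast cells counted in the well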;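 further: median channel GFP fluorescence of all gated yeast cells per well; ratio of median GFP to plate DMSO average so 100% = DMSO level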
RPL19A GFP CP2: RPL19A-GFP modulators in TOR pathway yeast, confirmation, cell-based, S. cerevisiae, flow cytometry, second cherry pick; AID 2623, 2010; GFP response vs DMSO, % at 10 µM; S. cerevisiae RPL19A-GFP strain, 3 h; stronger effect = lower value; 100% means same as DMSO wells; hit rate 3% among 590; shares compounds with LAP4 TOR yeast;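 active means under 65% GFP response relative to DMSO; inconclusive means yeast strain with under 70 measured events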;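 further: median GFP channel fluorescence per well over the all cells gate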
CIT2 GFP CP2: modulators of CIT2-GFP expression in yeast, confirmation, flow cytometry, second cherry pick, single plex; shares compounds with LAP4 TOR yeast; S. cerevisiae CIT2-GFP strain, 3 h; DMSO control wells read 100%; GFP response vs DMSO, % at 10 µM; hit rate 8% among 590; AID 2624, 2010;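 active means GFP response vs DMSO above about 150%, limit read from the data; inconclusive means fewer than 70 events counted for a yeast strain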;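 further: median green fluorescence per well over all gated yeast cells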
AGP1-GFP pick2: AGP1-GFP expression modulators, hit retest, confirmation, cell-based, flow cytometry, S. cerevisiae, cherry pick set 2 | shares compounds with LAP4 TOR yeast | S. cerevisiae AGP1-GFP strain, 3 h | percent response vs DMSO, % at 10 µM | 590 tested, under 10 active | AID 2643, 2010;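 active means over 150 percent of DMSO response; inconclusive means yeast strain measured with under 70 events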;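 further: median GFP channel fluorescence over all cells without mother daughter split; sample median GFP divided by mean DMSO control so 100% equals DMSO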
Active calls of the source: *; i = inactive; u = inconclusive; x = not tested or not shown; + = active, no number; [ ] = another dose, or the depositor's remark.

SMILES	CIT2 TOR yeast	AGP1-GFP MLPCN	MEP2-GFP yeast	LAP4 TOR yeast	Myeloid diff MLP	RPL19A-GFP yeast	others
COc1cccc2oc3ccc(C#Cc4ccccn4)cc3c(=O)c12	72.0	87.0	91.7	152.2*	i	98.6	LAP4 cherry2=104.8;MEP2 cherry2=93.2;RPL19A GFP CP2=93.7;CIT2 GFP CP2=104.0;AGP1-GFP pick2=100.3
CC(C)CC(=O)Nc1cccc(-c2nc3ncccc3o2)c1	105.6	107.2	108.0	99.4	i	109.0
COc1cc(/C=C/C(=O)O)cc(S(=O)(=O)NNC(=O)c2ccc3c(c2)OCO3)c1OC	108.9	98.1	108.0	97.2	i	97.0
CCN(CC)CCN1C(=O)C(=O)/C(=C(/O)c2ccncc2)C1c1ccccc1 (stereo unspecified)	95.2	96.8	97.3	100.3	i	95.2
Cc1ccc(N(CC(=O)NCc2ccc(F)cc2)C(=O)CCC(=O)Nc2ccccn2)cc1C	u	u	564.2*[may fluoresce violet]	75.8	i	44.9*[may fluoresce violet]
COc1ccc(NC(=O)c2ccc(OCc3c(C)noc3C)c(OC)c2)cn1	u	u	189.9*[may fluoresce violet]	72.0	i	52.8
CC(C)Cn1c(=O)c(C(=O)Nc2cnccn2)c(O)c2ccccc21	88.5	91.5	91.0	90.4	i	89.5
CCC(C)[C@H](NC(=O)NCc1cccs1)C(=O)O (stereo partly specified)	94.5	92.5	97.1	97.0	i	93.0
CCc1nnc(NC(=O)c2ccc(S(=O)(=O)N(C)Cc3ccccc3)cc2)o1	95.3	101.4	112.9	186.1*	u	92.2
CC(=O)N[C@@H](Cc1c[nH]c2ccccc12)C(=O)OCc1cc(C(F)(F)F)cc(C(F)(F)F)c1	101.2	113.2	166.1	160.3*	i	78.9	LAP4 cherry2=100.2;MEP2 cherry2=101.3;RPL19A GFP CP2=98.7;CIT2 GFP CP2=100.1;AGP1-GFP pick2=96.6
COc1ccc(CNC(=O)N2CCN(c3ccc(F)cc3)CC2)cc1	99.6	95.7	91.7	91.8	i	98.4
O=C(O)/C=C/c1cn(-c2ccccc2)nc1-c1ccccc1	112.7	99.1	112.7	108.5	i	112.6
COc1ccc(NC(=S)NCCCCCC(=O)C[N+](=O)[O-])cc1	62.6	84.4	118.6	251.2*	i	88.4
Cn1c(Cl)cnc1C1CC(=O)c2cc(Cl)ccc2O1 (stereo unspecified)	92.8	98.4	99.7	209.9*	u	93.5	LAP4 cherry2=100.0;MEP2 cherry2=99.8;RPL19A GFP CP2=97.9;CIT2 GFP CP2=96.1;AGP1-GFP pick2=96.0
COc1cccc(-c2nn(C)c3sc(C(=O)N4CCOCC4)cc23)c1	93.8	98.1	104.8	98.4	i	98.1
COc1ccc(C(=O)n2nc(-c3ccc(OC)cc3)nc2N)cc1	98.8	97.8	100.8	94.8	i	99.8
CCN(CC)c1ccc(NC(=O)COC(=O)/C=C/c2nc3ccccc3s2)cc1	101.3	101.6	118.5	108.7	i	107.0
C#CCOCCOCCOCCNc1nc(N2CCN(C(=O)CCCCCCCCCCNC(=O)[C@H](CCCCN)n3cc(C)nn3)CC2)nc(N2CCN(C(=O)CCCCCCCCCCNC(=O)[C@@H]([C@H](C)CC)n3cc(CCCCCN)nn3)CC2)n1	89.4	80.2	86.8	153.4*	i	88.5	LAP4 cherry2=114.2;MEP2 cherry2=120.5;RPL19A GFP CP2=95.7;CIT2 GFP CP2=107.1;AGP1-GFP pick2=101.0
